This is a sample that favours compounds with a hit; in the whole collection about 19% have one here.
TDP1 cell CPT – growth inhibition of DT40 Tdp1-/-;hTDP1 cells with camptothecin (screen for TDP1 inhibitors). Potency, µM (top dose mostly 46.2 µM), without a hit: top-dose activity change, negative = growth inhibition, usual class: inhibitors. chicken DT40 Tdp1-/-;hTDP1 cells + 20 nM CPT, ATP luminescence, 48 h. 420,000 tested, 12% active; further: potency means the concentration at half of the fitted maximal effect; on the % scale 0 is the no-effect control and ±100 the full control effect; nearly all actives have a fitted effect of over 55% in size
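Chicken DT40 Tdp1-/- cells complemented with human TDP1, 400 cells/well, exposed to compounds plus 20 nM camptothecin for at least 48 h at 37 C; viability read as ATP content by CellTiter-Glo luminescence.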
TGFb SMAD3 inh – TGF-b pathway inhibition | AID 588855 | 410,000 tested, 1.2% active | HepG2 CAGA-GFP TGF-b/SMAD3 reporter, GFP fluorescence, 18 h; TGF-beta stimulated, 500 pg/mL final | Potency, µM (titrated, usually from 46.1 µM), without a hit: at the top dose activity, negative = inhibition, most hits filed as inhibitors; further: potency means the concentration at half of the fitted maximal effect; on the % scale 0 is the no-effect control and ±100 the full control effect; nearly all actives have a fitted effect of over 65% in size
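Inhibition of TGF-beta-driven CAGA-GFP reporter expression in HEPG2 cells is measured by cellular GFP fluorescence after 18 h stimulation with 500 pg/mL recombinant TGF-beta in 1% FBS medium at 37 degrees C.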
TDP1 block – TDP1 (human) enzyme inhibition; AID 485290; recombinant TDP1, AlphaScreen DNA substrate cleavage; Potency, µM (series often up to 130 µM), inactives show at the highest dose activity change, negative = inhibition, most hits filed as inhibitors; 350,000 tested, 0.28% active; Q9NUW8; further: potency means the concentration at half of the fitted maximal effect; on the % scale 0 is the no-effect control and ±100 the full control effect; nearly all actives have a fitted effect of over 40% in size
Target sequence (Q9NUW8 whole entry, looked up): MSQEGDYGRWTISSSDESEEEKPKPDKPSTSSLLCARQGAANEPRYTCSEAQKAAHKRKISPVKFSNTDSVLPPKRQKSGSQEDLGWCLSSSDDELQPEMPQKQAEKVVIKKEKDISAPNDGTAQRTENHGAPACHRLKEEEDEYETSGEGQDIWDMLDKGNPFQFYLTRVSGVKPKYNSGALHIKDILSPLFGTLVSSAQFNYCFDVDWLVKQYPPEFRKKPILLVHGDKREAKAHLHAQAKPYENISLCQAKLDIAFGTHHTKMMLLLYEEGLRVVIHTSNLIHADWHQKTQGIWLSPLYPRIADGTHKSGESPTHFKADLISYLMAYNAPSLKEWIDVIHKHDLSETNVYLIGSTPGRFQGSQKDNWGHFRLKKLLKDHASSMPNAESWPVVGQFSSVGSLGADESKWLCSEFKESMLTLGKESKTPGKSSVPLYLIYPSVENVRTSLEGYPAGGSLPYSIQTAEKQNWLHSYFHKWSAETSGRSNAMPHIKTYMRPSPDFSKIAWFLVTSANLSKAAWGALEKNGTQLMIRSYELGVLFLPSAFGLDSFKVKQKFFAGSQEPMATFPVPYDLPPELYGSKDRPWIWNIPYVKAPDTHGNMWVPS
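Compounds were preincubated with Tdp1 (1 nM final) for 15 min at room temperature before substrate (15 nM final) started a 5 min reaction; beads (10 ug/ml final) were then added for 10 min before AlphaScreen detection.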
TDP1 cell noCPT – qHTS for Inhibitors of human tyrosyl-DNA phosphodiesterase 1 (TDP1): qHTS in cells in absence of CPT; DT40 Tdp1-/- hTDP1 cells, no CPT, ATP luminescence, 48 h; Potency, µM (doses to about 46.2 µM), for the others: at the top dose activity change, negative = growth inhibition, actives largely listed as inhibitors; 420,000 tested, 15% active; AID 686978, 2013; further: potency means the concentration at half of the fitted maximal effect; on the % scale 0 is the no-effect control and ±100 the full control effect; nearly all actives have a fitted effect of over 55% in size
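Compound effects on proliferation are scored in DT40 Tdp1-/-;hTDP1 cells in the absence of CPT. ATP levels (CellTiter-Glo luminescence) are recorded after a ≥48 hr, 37 °C incubation.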
IL-1B inflam inh – blocks inflammasome-driven IL-1 beta release | THP-1 LPS/ATP IL-1B secretion, AlphaLISA, 16 h; stronger effect = lower value | 360,000 tested, 4.7% active | activity change, % at 57.5 µM; in the data active means activity change below about -50%; inconclusive means mostly about -30% to -49%; further: on the % scale 0 is the no-effect control and ±100 the full control effect
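THP-1 cells pretreated 1 hr with compounds (up to 57.5 uM final), then stimulated with LPS (250 ng/mL final) plus ATP (1.25 mM final); secreted IL-1B measured by AlphaLISA after 16 hr, decreased signal indicating inhibition.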
HepG2 tox – counter-screen for TGF-b inhibitors: cytotoxicity in HepG2 cells; HepG2 CAGA-GFP viability, ATP luminescence, 18 h; Potency, µM (series often up to 46.1 µM), without a hit: top-dose activity change, negative = cytotoxicity, actives largely listed as cytotoxic; 410,000 tested, 0.76% active; AID 588856; further: potency means the concentration at half of the fitted maximal effect
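CellTiter-Glo luminescence gave cytotoxicity after 18 hours at 37 degrees C. The cells were HepG2 CAGA-GFP in 1% FBS DMEM, stimulated with 500 pg/mL TGF-beta after compound addition. %Activity was normalised to no-cell wells (complete cell-killing) and DMSO (no toxicity), and curves were fitted and classified.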
Starred values were filed as active, the others as inactive; u = inconclusive; x = no result given; [ ] = another dose, or the depositor's remark. Unless noted, the call rests on the fitted dose curve; in most records, active means well fitted curve in the direction sought with a large enough effect; inconclusive means small, poorly fitted or top-dose-only effect, or another doubt; inactive means no such curve, though single readings can be large; an effect the other way counts as inactive or inconclusive.

SMILES	TDP1 cell CPT	TGFb SMAD3 inh	TDP1 block	TDP1 cell noCPT	IL-1B inflam inh	HepG2 tox
Cc1ccc(NS(=O)(=O)c2ccccc2)c(NS(=O)(=O)c2ccccc2)c1	-27%	-4%	x	-12%	15	-8%
Cc1ccc(C)c(NC(=O)c2sc(Cl)nc2C)c1	-2%	2%	-3%	10%	-58*	19%
CN(C(=S)NC(=O)CCCOc1ccc(Cl)cc1Cl)c1ccccc1	u	-25%	-10%	16µM*	-4	-16%
CCc1ccc(-c2cc(C)no2)cc1S(=O)(=O)N1CCN(c2ccccc2)CC1	16µM*	-26%	4%	u	0	-13%
CC(C)C[C@H](NC(=O)c1[nH]cnc1C(=O)N[C@@H](Cc1ccccc1)C(=O)OCc1ccccc1)C(=O)OC(C)(C)C	21µM*	u	x	21µM*	3	-4%
BrC(=C\c1ccccc1)/C=N/N1CCN(c2ccccc2)CC1	1.2µM*	u	-1%	7.3µM*	-81*	-17%
COc1ccc(S(=O)(=O)N2CCN(CCOc3ccccc3Cl)CC2)cc1OC	23µM*	u	0%[56.1 µM]	u	-16	-6%
COc1cc(=O)n2c(c1C(=O)N(C)Cc1ccsc1)CCN(Cc1c(C)nn(C)c1Cl)CC2	5%	x	x	-5%	x	x
COc1ccc(OC)c(NC(=O)Cn2c(=O)oc3cc(S(=O)(=O)NCc4ccccc4)ccc32)c1	u	-12%	6%	15µM*	x	0%
CCc1ccc(C2NC(=S)NC3=C2C(=O)N(c2ccccc2OC)C(c2ccc(CC)cc2)N3)cc1 (stereo not drawn)	16µM*	u	1%	18µM*	-79*	-81%
CC(=C1SC(=S)NC1=O)c1ccccc1	-10%	-24%	x	-2%	4	2%
Cc1csc(SCC(=O)c2c(N)n(CC(C)C)c(=O)n(C)c2=O)n1	16µM*	-21%	0%	21µM*	4	-3%
COc1ccc(-c2cc(C3CCN(c4cc(Cl)nc(N)n4)CC3)[nH]n2)cc1	23µM*	u	6%	23µM*	u	-30%
COc1ccc(N2C(=O)[C@@H]3C[C@H]2CN3Cc2cccn2-c2ccc(Cl)cn2)c(C)c1	-1%[9.04 µM]	x	x	u	x	x
C/C(=N\Nc1nc(-c2ccccc2)cs1)c1cccs1	u	14%	11%	u	-26	-3%
CCc1cc(=O)oc2c(CN3CCN(C)CC3)c(O)ccc12	18%	2%	x	-8%	13	2%
CCN(CC)C(=O)CSc1nc2cc(OC)c(OC)cc2c(=O)n1Cc1ccc(Cl)cc1	u	1%	7%	18µM*	-53*	-4%
Cc1ccccc1N1CCN(C2CCCN(C(=O)c3cnsn3)C2)CC1 (stereo not drawn)	u	-6%	2%	1%	-9	2%
COc1cccc(C(=O)CC(=O)C(=O)Nc2cccc([N+](=O)[O-])c2C)c1	15µM*	-4%	x	12µM*	-92*	-41%
COC(=O)[C@@]1(Cc2ccc(F)cc2)[C@H]2c3cc(C(=O)N(C)C)n(Cc4ccccc4)c3C[C@H]2CN1C(=O)c1ccccc1	5.2µM*	u	5%	21µM*	-22	1%
COC(=O)c1c(NC(=O)Cc2coc3ccc(C(C)C)cc23)sc2c1CCC2	u	8%	0%	u	x	16%
COc1ccc(C2NCCc3c2[nH]c2ccccc32)cc1CSc1nc2ccccc2s1 (stereo not drawn)	u	u	5%	u	-15	-91%
Cc1cc(=O)oc2cc(OCC3CC(c4ccccc4)=NO3)ccc12 (stereo not drawn)	16µM*	7%	5%	18µM*	64	-15%
Cc1nn(CC(=O)N2CCN(c3cccc(Cl)c3)CC2)c(=O)c2c1sc1ccccc12	-27%	-28%	11%	-1%	x	-3%
CCC(C)[C@H]1CNCCN1CCc1cccc2ccccc12 (stereo partly drawn)	16µM*	13%	u	u	-7	-32%
SMILES	TDP1 cell CPT	TGFb SMAD3 inh	TDP1 block	TDP1 cell noCPT	IL-1B inflam inh	HepG2 tox
Cc1cccc(NC(=O)c2nc(S(C)(=O)=O)ncc2Cl)c1	0.65µM*	7.9µM*	3%	0.92µM*	x	20µM*
Cc1ccc(CNS(=O)(=O)c2ccc3c(c2)CC(C)N3C(=O)C2CCC2)cc1 (stereo not drawn)	u	-24%	5%	21µM*	x	3%
CC(=O)Nc1cc(-c2ccc(S(C)(=O)=O)cc2)cn2c(-c3ccc(F)cc3)cnc12	u	10%	x	u	u	3%
CCc1ccc(NC(=O)CSc2nnc(CNC(=O)c3cccs3)o2)cc1	-3%	6%	1%	24%	39	-4%
CC1=C(Cl)C2=NS(=O)(=O)CCN2C=C1Cl	-8%	-3%	4%	-14%	-2	-6%
N#CCCN(Cc1ccccc1)C(C(=O)NC1CCCCC1)c1cc2ccccc2o1 (stereo not drawn)	21µM*	13µM*	x	18µM*	33	3%
CN(CC(=O)Nc1ccccc1Cl)C(=O)c1cccc(S(=O)(=O)N2CCN(c3ccccc3)CC2)c1	u	u	x	u	-20	-20%
CCOc1ccc(NC(C)=O)cc1	u	7%	4%	2%	10	9%
CC(C)OCCCN1C(=O)c2[nH]nc(-c3ccccc3O)c2C1c1cccc(Cl)c1 (stereo not drawn)	18µM*	u	5%	23µM*	u	-88%
O=C(Cn1nc(C(F)(F)F)c2c1CCCC2)Nc1ccc(Br)cc1	u	-10%	7%	u	x	-43%
CCOc1ccc2nc(N3CCCC3C(=O)N3CCC(c4nc5ccccc5o4)CC3)nc(C)c2c1 (stereo not drawn)	-2%	x	x	-20%	x	x
O=C(CN1CCN(Cc2cccc(C(F)(F)F)c2)CC1)NCC(=O)Nc1ccc(F)c(F)c1F	u	4%	x	u	-14	-13%
Cc1ccc(NC(=O)c2ccc([N+](=O)[O-])o2)cc1S(=O)(=O)N1CCOCC1	5.2µM*	14µM*	6%	4.6µM*	-94*	-55%

Compound activity: PubChem BioAssay, National Center for Advancing Translational Sciences (NCATS)
